Laboratory results from the supplement of paper PMC10849652.
Of roughly 8,800 targets only a part is listed; those with a hit were picked by preference. About 0.5% of all pairs of compound and target were hits. A number with no mark means an inactive call.

Tests used:
Assay in all cases: log2 fold change, soluble protein after heating vs DMSO (PISA); higher = thermal stabilisation; K562 lysate, 10 uM; active = over 0.2 and 3.5 SD of the protein, either way, in both replicates (recomputed)
[1] = compound: Cc1cn(-c2cc(NC(=O)c3ccc(C)c(Nc4nccc(-c5cccnc5)n4)c3)cc(C(F)(F)F)c2)cn1 [nilotinib]
Procedure, shortened: (§1)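 Thermal stability, expressed as log-two fold change relative to solvent controls, is given from duplicates. Crude K562 extract in PBS pH 7.4 with 1 mM MgCl2, at 1 mg/mL protein, was treated with 10 μM compound for 30 min and heated in aliquots for 3 min across 48°C-58°C. After pooling, adjustment to 0.5% NP-40 at 4°C and centrifugation at 21,000xg for 90 min, supernatant protein was measured by TMTpro 16plex LC-MS/MS with channel sums equalised.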

[2] = compound: Cc1nc(Nc2n[nH]c3c2CN(C(=O)N[C@H](CN(C)C)c2ccccc2)C3(C)C)c2sccc2n1
Procedure, shortened: as §1

[3] = compound: Cc1nc(Nc2ncc(C(=O)Nc3c(C)cccc3Cl)s2)cc(N2CCN(CCO)CC2)n1 [dasatinib]
Procedure, shortened: as §1

[4] = compound: Cc1ncc(-c2ccnc(Nc3ccc(S(C)(=O)=O)cc3)n2)n1C(C)C
Procedure, shortened: as §1

[5] = compound: Cn1cc(-c2ccc3c(c2)CCN3C(=O)Cc2cccc(C(F)(F)F)c2)c2c(N)ncnc21
Procedure, shortened: as §1

[6] = compound: Cn1cc(CNCC2CCN(c3ncc(C(=O)NO)cn3)CC2)c2ccccc21 [quisinostat]
Procedure, shortened: as §1

[7] = compound: Cn1cncc1[C@@](N)(c1ccc(Cl)cc1)c1ccc2c(c1)c(-c1cccc(Cl)c1)cc(=O)n2C [tipifarnib]
Procedure, shortened: as §1

[8] = compound: NC(=O)Nc1cc(-c2cccc(F)c2)sc1C(=O)N[C@H]1CCCNC1
Procedure, shortened: as §1

[9] = compound: NC(=O)c1cnc(N[C@@H]2CCCC[C@@H]2N)nc1Nc1cccc(-n2nccn2)c1
Procedure, shortened: as §1

[10] = compound: NC1(c2ccc(-c3nc4ccn5c(=O)[nH]nc5c4cc3-c3ccccc3)cc2)CCC1
Procedure, shortened: as §1

Chain of UniProt Q9NSK0 (Q9NSK0 whole entry, looked up): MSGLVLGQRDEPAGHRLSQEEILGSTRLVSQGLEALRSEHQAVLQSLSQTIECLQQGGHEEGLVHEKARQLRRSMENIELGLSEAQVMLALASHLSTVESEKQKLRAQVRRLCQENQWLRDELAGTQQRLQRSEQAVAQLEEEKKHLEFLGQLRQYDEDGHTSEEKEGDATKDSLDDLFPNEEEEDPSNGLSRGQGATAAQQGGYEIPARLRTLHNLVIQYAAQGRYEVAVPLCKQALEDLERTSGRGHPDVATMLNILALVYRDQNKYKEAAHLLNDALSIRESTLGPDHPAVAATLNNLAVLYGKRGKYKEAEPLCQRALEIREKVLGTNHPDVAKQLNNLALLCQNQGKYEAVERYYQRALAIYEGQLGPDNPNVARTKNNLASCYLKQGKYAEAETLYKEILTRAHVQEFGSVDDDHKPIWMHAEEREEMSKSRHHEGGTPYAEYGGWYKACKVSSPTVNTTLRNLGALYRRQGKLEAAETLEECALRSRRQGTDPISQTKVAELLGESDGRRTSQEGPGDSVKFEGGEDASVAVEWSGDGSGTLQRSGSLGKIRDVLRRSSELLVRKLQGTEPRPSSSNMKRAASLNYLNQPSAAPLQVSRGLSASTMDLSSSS
Chain of UniProt Q9NZL9 (Q9NZL9 whole entry, looked up): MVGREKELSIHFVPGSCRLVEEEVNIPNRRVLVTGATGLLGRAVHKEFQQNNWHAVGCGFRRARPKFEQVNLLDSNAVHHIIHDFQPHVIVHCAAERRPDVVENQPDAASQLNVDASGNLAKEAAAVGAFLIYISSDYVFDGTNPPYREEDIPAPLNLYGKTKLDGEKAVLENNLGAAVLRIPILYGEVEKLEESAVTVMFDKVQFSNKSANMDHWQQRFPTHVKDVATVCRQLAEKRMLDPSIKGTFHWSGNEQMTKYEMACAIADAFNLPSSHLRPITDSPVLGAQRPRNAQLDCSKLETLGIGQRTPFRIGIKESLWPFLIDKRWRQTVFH
Chain of UniProt P49137 (P49137 whole entry, looked up): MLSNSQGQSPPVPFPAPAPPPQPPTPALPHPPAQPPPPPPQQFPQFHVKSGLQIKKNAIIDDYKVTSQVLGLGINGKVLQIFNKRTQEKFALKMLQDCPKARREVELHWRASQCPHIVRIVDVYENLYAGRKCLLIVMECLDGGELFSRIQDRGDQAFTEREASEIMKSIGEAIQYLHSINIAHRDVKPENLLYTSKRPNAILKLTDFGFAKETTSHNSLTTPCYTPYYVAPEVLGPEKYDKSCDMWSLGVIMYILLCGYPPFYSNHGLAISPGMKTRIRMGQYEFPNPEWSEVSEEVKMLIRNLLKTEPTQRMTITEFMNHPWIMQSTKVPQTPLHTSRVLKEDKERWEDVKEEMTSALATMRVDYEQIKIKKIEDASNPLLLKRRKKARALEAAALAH
Chain of UniProt Q92615 (Q92615 whole entry, looked up): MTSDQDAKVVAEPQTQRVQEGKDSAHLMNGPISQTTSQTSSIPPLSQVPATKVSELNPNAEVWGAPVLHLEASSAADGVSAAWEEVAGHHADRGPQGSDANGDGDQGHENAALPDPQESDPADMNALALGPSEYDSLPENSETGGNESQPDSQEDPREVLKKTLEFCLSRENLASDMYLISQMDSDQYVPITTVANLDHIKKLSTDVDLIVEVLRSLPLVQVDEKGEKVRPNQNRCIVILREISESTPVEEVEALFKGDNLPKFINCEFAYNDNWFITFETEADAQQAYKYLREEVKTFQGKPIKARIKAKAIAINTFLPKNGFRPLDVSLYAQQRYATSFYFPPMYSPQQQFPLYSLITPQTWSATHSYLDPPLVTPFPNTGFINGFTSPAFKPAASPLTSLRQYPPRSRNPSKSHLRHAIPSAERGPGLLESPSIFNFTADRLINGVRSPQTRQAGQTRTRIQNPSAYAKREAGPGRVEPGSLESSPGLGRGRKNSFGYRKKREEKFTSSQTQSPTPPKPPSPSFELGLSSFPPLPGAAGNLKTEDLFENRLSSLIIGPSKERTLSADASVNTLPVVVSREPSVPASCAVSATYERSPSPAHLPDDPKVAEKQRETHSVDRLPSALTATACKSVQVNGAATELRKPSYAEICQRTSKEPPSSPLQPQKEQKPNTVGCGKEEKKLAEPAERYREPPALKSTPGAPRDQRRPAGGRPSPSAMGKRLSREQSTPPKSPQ
Chain of UniProt Q07866 (Q07866 whole entry, looked up): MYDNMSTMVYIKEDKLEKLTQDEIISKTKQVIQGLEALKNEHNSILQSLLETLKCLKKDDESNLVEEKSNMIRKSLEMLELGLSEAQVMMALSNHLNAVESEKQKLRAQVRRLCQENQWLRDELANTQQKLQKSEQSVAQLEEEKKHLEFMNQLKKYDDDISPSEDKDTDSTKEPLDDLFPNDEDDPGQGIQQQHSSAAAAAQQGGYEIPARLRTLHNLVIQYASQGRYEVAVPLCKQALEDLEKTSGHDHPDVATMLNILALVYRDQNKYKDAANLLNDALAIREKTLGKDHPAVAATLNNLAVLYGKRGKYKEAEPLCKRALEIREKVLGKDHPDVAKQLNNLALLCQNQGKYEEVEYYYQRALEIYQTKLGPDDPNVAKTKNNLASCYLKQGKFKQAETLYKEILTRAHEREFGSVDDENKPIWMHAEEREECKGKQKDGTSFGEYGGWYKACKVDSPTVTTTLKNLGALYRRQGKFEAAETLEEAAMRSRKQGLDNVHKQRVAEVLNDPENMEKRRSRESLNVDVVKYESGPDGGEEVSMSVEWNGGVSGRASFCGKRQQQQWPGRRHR
Chain of UniProt Q9UFC0 (Q9UFC0 whole entry, looked up): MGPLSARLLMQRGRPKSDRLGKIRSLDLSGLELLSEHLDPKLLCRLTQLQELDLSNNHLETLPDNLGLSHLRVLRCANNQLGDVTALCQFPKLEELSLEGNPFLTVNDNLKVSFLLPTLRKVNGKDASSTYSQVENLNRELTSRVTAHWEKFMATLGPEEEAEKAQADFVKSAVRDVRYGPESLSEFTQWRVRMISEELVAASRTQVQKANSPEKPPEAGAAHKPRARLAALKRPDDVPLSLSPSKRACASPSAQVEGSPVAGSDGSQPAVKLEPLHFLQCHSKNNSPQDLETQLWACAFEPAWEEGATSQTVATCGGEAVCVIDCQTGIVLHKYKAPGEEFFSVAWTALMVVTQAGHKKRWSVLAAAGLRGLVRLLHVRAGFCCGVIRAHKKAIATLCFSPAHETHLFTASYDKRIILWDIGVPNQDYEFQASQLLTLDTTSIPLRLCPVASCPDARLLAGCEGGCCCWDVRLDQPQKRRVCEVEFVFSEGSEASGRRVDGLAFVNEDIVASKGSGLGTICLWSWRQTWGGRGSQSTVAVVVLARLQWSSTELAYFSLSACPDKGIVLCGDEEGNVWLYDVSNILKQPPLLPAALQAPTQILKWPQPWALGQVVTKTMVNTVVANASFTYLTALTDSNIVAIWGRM
Chain of UniProt Q8NHP6 (Q8NHP6 whole entry, looked up): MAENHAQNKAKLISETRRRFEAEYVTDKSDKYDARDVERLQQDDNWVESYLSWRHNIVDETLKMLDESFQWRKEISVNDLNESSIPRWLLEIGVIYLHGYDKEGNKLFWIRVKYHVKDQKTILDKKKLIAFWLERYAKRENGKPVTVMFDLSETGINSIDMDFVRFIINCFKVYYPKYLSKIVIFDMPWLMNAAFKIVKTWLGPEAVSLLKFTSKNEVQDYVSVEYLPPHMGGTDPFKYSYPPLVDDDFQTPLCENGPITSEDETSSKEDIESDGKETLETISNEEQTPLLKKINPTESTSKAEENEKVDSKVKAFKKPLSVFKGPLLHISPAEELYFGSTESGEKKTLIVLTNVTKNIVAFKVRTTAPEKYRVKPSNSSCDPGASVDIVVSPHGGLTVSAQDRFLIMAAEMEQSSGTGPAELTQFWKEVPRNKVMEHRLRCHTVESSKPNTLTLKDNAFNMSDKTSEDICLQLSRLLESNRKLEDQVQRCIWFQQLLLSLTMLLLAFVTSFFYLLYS
Chain of UniProt Q96G25 (Q96G25 whole entry, looked up): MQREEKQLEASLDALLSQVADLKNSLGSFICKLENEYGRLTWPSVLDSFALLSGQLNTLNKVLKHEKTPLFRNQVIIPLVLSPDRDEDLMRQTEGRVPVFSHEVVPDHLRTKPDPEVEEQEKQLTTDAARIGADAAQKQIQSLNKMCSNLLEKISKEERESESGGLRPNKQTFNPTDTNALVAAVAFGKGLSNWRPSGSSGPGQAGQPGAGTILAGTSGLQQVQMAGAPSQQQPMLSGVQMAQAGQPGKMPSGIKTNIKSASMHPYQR
Chain of UniProt Q14657 (Q14657 whole entry, looked up): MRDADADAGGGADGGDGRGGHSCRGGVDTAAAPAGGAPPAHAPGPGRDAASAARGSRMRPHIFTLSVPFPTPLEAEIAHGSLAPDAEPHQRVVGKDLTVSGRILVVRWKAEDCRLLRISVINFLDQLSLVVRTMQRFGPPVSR
Chain of UniProt Q9UI95 (Q9UI95 whole entry, looked up): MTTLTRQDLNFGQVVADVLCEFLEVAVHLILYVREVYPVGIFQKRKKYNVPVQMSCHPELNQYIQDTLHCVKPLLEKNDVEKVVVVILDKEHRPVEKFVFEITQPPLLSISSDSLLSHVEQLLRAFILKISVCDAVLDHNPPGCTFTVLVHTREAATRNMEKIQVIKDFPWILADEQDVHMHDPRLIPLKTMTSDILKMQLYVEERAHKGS
Chain of UniProt P07948 (P07948 whole entry, looked up): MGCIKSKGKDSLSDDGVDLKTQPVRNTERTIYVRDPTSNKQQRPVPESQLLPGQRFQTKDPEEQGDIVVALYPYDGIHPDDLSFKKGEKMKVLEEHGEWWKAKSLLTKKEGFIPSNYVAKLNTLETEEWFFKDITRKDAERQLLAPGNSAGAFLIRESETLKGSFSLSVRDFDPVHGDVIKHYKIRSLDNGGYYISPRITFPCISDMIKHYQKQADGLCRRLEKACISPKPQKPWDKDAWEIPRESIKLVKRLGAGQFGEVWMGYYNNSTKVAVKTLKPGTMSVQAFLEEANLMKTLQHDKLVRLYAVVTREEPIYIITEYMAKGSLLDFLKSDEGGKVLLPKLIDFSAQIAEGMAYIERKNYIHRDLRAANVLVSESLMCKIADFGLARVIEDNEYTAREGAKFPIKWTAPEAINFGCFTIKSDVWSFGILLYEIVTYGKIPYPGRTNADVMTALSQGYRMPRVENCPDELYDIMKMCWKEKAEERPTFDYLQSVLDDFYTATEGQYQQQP

Target	log2 fold change [1]	log2 fold change [2]	log2 fold change [3]	log2 fold change [4]	log2 fold change [5]	log2 fold change [6]	log2 fold change [7]	log2 fold change [8]	log2 fold change [9]	log2 fold change [10]
MED8 isoform 2 (UniProt Q96G25)	0.084	-0.033	-0.017	-0.007	0.044	-0.043	0.081	-0.005	0.016	0.024
MAP2K3 isoform 3 (UniProt P46734)	-0.001	-0.004	-0.021	0.021	0.059	-0.055	-0.093	0.034	-0.03	0.131
LARP4B (UniProt Q92615)	-0.05	0.03	-0.053	-0.02	0.012	-0.026	0	0.026	-0.001	0.008
MAP3K4 (UniProt Q9Y6R4)	0.003	0.206	0.485 (active)	0.095	0.132	-0.078	-0.015	0.203	0.045	-0.021
KIF15 (UniProt Q9NS87)	-0.038	-0.003	-0.03	0.052	0.044	-0.058	0.008	0.003	0.011	0
MRPL15 (UniProt Q9P015)	0.011	-0.034	0.004	-0.028	-0.008	-0.022	0.012	0.005	0.012	-0.181
LYN (UniProt P07948)	0.158	0.218	0.457	-0.026	0.095	-0.125	-0.154	0.842 (active)	0.084	-0.037
MED10 (UniProt Q9BTT4)	0.042	-0.012	0.031	-0.021	0.043	0.04	-0.066	-0.082	0.025	-0.045
LAGE3 (UniProt Q14657)	-0.065	0.186	0.006	-0.055	0.021	-0.03	0.1	0.013	0.017	0.084
LRWD1 (UniProt Q9UFC0)	0.026	-0.05	-0.055	0.017	0.02	-0.132	0.007	0.053	0.017	-0.033
MAT2B (UniProt Q9NZL9)	0.002	-0.014	-0.023	-0.024	-0.007	0.021	0.02	-0.005	0.04	0.009
MED17 (UniProt Q9NVC6)	-0.011	0.036	-0.033	-0.116	-0.014	-0.033	-0.075	0.019	0.038	0.005
KIF4A (UniProt O95239)	-0.02	0.029	-0.011	0.014	0.037	-0.104	0.017	0.042	-0.014	0.014
KPNA2 (UniProt P52292)	-0.051	-0.002	-0.041	0.018	0.039	-0.01	-0.023	0.026	0.039	-0.05
KLC4 isoform 3 (UniProt Q9NSK0)	-0.023	0.047	-0.013	0.089	0.048	-0.018	-0.015	0.01	0.021	-0.003
MMS22L (UniProt Q6ZRQ5)	0.033	0	0.026	-0.015	-0.007	-0.086	-0.013	0.041	-0.03	-0.06
KNL1 (UniProt Q8NG31)	0.011	-0.004	-0.014	0.02	0.012	-0.048	-0.06	0.023	0.024	-0.001

Target	log2 fold change [1]	log2 fold change [2]	log2 fold change [3]	log2 fold change [4]	log2 fold change [5]	log2 fold change [6]	log2 fold change [7]	log2 fold change [8]	log2 fold change [9]	log2 fold change [10]
MED13L (UniProt Q71F56)	0.06	-0.056	0.017	0.032	0.045	-0.055	-0.012	0.069	0.014	0.015
LRPPRC (UniProt P42704)	-0.019	-0.004	-0.062	0.012	0.056	-0.003	-0.027	0.052	0.047	0.004
MIPEP (UniProt Q99797)	0.002	0.024	0.005	-0.008	0.031	0.45 (active)	0.033	-0.016	0.01	0.054
MAPKAPK2 (UniProt P49137)	0.032	0.068	-0.043	-0.008	0	0.01	0.032	0.148	0.022	0.008
KMT2A isoform 3 (UniProt Q03164)	0.098	-0.428 (active)	0.017	0.154	0.056	-0.156	-0.178	0.032	0.133	-0.037
LGALS3BP (UniProt Q08380)	-0.056	0.06	0.339	-0.043	-0.128	-0.007	-0.123	0.111	0.125	0.137
MAD2L2 (UniProt Q9UI95)	0.031	-0.029	-0.064	0.006	-0.035	-0.231	-0.015	0.064	0.117	-0.065
KIF11 (UniProt P52732)	-0.016	0.003	-0.021	-0.018	0.034	-0.022	-0.007	0.006	0	0
MOSPD2 (UniProt Q8NHP6)	0.054	-0.146	0.006	-0.009	0.015	-0.096	0.089	-0.034	-0.043	-0.026
MARK1 (UniProt Q9P0L2)	0.035	-0.113	-0.123	-0.019	0.003	0.092	0.023	-0.083	-0.03	-0.072
LSG1 (UniProt Q9H089)	0.003	0.015	0.102	0.026	0.137	-0.091	-0.004	0.115	-0.014	0.032
MPP1 (UniProt Q00013)	-0.017	-0.014	-0.011	0.011	0.007	0.017	0	0.024	0.017	0
MICB, A0A140T979	-0.044	0.042	0.024	0.033	-0.055	-0.06	-0.025	-0.004	0.491	0.21
KLC1 isoform 6 (UniProt Q07866)	0.009	-0.017	-0.021	-0.009	0.009	-0.014	-0.005	-0.014	0.002	0.017
LIMS1 isoform 3 (UniProt P48059)	0.076	0.035	0.017	0.104	0.018	0.255 (active)	0.002	-0.065	-0.007	0.001
METTL2A (UniProt Q96IZ6)	-0.012	0.022	0.044	-0.014	0.03	-0.042	0.01	0.057	-0.029	0.005
MLST8 (UniProt Q9BVC4)	-0.011	-0.006	0.046	0.079	-0.041	-0.058	0.076	0.043	-0.065	-0.067
